Test results from publication PMC7862700, “An all-to-all approach to the identification of sequence-specific readers for epigenetic DNA modifications on cytosine”.

Target: T1, GABPA (Homo sapiens, UniProt Q06546 1-454)
T1 sequence: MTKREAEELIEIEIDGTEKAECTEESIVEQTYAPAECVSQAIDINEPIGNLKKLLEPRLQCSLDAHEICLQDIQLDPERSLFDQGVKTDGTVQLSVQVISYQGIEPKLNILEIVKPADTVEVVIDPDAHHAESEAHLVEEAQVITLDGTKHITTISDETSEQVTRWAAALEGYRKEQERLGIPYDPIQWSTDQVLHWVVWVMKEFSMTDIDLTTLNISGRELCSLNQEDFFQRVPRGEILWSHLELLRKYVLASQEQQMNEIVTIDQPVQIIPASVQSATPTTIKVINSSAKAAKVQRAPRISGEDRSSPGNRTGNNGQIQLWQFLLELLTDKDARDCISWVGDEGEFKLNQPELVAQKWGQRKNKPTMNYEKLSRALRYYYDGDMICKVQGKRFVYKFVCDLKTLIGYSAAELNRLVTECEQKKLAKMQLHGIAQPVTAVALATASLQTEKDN
Assay: DAPPL (digital affinity profiling via proximity ligation, sequencing); 10 mM Tris-HCl pH 7.5, 50 mM NaCl, 1 mM DTT, 4% glycerol, room temperature, 30 min; GST-TFs on glutathione beads, 16-mer random dsDNA library, 0.1% formaldehyde crosslink after washing; high values mean tight binding
Conditions: protein: recombinant; tags: N-terminal GST; dsDNA, one strand shown
How it was run: (§1)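 A tag-only sample was pooled with DNA-barcoded human transcription factors that had been expressed in yeast as GST fusions and captured on glutathione beads. The pools were incubated for 30 min at room temperature with 200 nmole of a random double-stranded 16-mer DNA library in Tris/NaCl/DTT/glycerol buffer, then washed, crosslinked with 0.1% formaldehyde, proximity-ligated (BsaI/T4 ligase, 1 h, 37 °C), PCR-amplified and sequenced on an Illumina NextSeq500. Binding signal is each hexamer's read frequency for a factor divided by its frequency for the tag-only sample.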

Sequence	binding signal
AGGCCT	1.08 fold enrichment (6-mer frequency, TF over GST control)
CGGCAC	1.03 fold enrichment (6-mer frequency, TF over GST control)
TGCGTC	1.01 fold enrichment (6-mer frequency, TF over GST control)

Target: T2, EHF (Homo sapiens, UniProt Q9NZC4 1-300)
T2 sequence: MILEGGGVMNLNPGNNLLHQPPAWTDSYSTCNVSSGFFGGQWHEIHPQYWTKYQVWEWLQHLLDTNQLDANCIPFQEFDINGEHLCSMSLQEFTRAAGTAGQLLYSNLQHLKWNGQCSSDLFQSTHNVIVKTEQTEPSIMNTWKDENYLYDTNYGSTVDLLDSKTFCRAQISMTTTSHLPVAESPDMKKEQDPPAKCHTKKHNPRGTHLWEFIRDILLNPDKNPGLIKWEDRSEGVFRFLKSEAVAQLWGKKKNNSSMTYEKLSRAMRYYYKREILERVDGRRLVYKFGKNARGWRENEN
Assay: as above
Conditions: protein: recombinant; tags: N-terminal GST; dsDNA, one strand shown
How it was run: as §1

Sequence	binding signal
GCGGCT	1.02 fold enrichment (6-mer frequency, TF over GST control)
CATCGT	1 fold enrichment (6-mer frequency, TF over GST control)
AAGGTC	1.08 fold enrichment (6-mer frequency, TF over GST control)

Target: SPIB (Homo sapiens, UniProt Q01892 1-262)
Assay: as above
Conditions: protein: recombinant; tags: N-terminal GST; dsDNA, one strand shown
How it was run: as §1

Chain of SPIB (Q01892 whole entry): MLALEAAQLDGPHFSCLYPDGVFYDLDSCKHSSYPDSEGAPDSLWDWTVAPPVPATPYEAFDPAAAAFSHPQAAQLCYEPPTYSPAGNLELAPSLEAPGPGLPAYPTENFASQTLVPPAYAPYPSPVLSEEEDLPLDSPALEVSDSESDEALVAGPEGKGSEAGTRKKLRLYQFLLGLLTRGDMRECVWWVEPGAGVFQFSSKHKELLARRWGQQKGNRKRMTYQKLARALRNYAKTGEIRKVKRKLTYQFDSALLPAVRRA

Sequence	binding signal
AGTTTA	1.04 fold enrichment (6-mer frequency, TF over GST control)
CATCGT	1.05 fold enrichment (6-mer frequency, TF over GST control)
TGAAGG	1 fold enrichment (6-mer frequency, TF over GST control)
CGGCAC	1.03 fold enrichment (6-mer frequency, TF over GST control)

Target: T3, ELK3 (Homo sapiens, UniProt P41970 1-407)
T3 sequence: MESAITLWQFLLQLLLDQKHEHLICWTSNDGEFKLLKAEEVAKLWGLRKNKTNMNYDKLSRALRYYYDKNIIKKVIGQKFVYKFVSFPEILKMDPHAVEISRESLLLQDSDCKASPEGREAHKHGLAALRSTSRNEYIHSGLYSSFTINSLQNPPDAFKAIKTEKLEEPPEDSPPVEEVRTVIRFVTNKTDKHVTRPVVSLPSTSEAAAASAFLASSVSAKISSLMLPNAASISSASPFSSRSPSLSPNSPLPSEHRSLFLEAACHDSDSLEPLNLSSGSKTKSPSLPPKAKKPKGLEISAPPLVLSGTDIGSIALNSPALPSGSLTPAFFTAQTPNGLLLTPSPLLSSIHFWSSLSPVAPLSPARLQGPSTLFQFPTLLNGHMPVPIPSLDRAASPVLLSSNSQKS
Assay: as above
Conditions: protein: recombinant; tags: N-terminal GST; dsDNA, one strand shown
How it was run: as §1

Sequence	binding signal
AGTTTA	1.03 fold enrichment (6-mer frequency, TF over GST control)
AGGCCT	1.01 fold enrichment (6-mer frequency, TF over GST control)
TGGGCG	1.01 fold enrichment (6-mer frequency, TF over GST control)
AGGCTA	1.05 fold enrichment (6-mer frequency, TF over GST control)

Target: T4, ETV2 (Homo sapiens, UniProt O00321 1-342)
T4 sequence: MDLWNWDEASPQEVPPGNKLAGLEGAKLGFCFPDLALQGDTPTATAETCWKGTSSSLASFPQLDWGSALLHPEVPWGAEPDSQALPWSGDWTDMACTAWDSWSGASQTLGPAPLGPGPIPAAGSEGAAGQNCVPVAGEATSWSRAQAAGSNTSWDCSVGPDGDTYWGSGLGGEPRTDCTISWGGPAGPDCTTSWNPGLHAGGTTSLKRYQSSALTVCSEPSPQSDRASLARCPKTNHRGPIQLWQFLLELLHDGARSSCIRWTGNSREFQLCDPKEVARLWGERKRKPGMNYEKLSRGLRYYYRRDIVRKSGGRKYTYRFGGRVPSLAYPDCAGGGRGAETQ
Assay: as above
Conditions: protein: recombinant; tags: N-terminal GST; dsDNA, one strand shown
How it was run: as §1

Sequence	binding signal
GGCATA	1.05 fold enrichment (6-mer frequency, TF over GST control)
AGCCCA	1.04 fold enrichment (6-mer frequency, TF over GST control)
GATAAC	1.08 fold enrichment (6-mer frequency, TF over GST control)
ACTGGG	1.03 fold enrichment (6-mer frequency, TF over GST control)
CGGACC	1.02 fold enrichment (6-mer frequency, TF over GST control)
ACCCGT	1 fold enrichment (6-mer frequency, TF over GST control)
GTATCG	1.09 fold enrichment (6-mer frequency, TF over GST control)
AGCCAT	1.02 fold enrichment (6-mer frequency, TF over GST control)
GCGGCT	1.08 fold enrichment (6-mer frequency, TF over GST control)
GTTCAG	1.01 fold enrichment (6-mer frequency, TF over GST control)
GCAAAG	1.12 fold enrichment (6-mer frequency, TF over GST control)
GCGACG	1.15 fold enrichment (6-mer frequency, TF over GST control)
AGGCCT	1.01 fold enrichment (6-mer frequency, TF over GST control)
TGGGCG	1 fold enrichment (6-mer frequency, TF over GST control)
CATCGT	1.01 fold enrichment (6-mer frequency, TF over GST control)
CCGTTA	1.05 fold enrichment (6-mer frequency, TF over GST control)
AGGCTA	1 fold enrichment (6-mer frequency, TF over GST control)
AGCAAG	1.02 fold enrichment (6-mer frequency, TF over GST control)
AAGGTC	1.06 fold enrichment (6-mer frequency, TF over GST control)
CTGGGA	1.01 fold enrichment (6-mer frequency, TF over GST control)
TCGTCG	1.05 fold enrichment (6-mer frequency, TF over GST control)
TGAAGG	1 fold enrichment (6-mer frequency, TF over GST control)
TTGGGA	1.03 fold enrichment (6-mer frequency, TF over GST control)
TGCGTC	1.04 fold enrichment (6-mer frequency, TF over GST control)
GACCCA	1.09 fold enrichment (6-mer frequency, TF over GST control)

Target: T5, ELF3 (Homo sapiens, UniProt P78545 1-371)
T5 sequence: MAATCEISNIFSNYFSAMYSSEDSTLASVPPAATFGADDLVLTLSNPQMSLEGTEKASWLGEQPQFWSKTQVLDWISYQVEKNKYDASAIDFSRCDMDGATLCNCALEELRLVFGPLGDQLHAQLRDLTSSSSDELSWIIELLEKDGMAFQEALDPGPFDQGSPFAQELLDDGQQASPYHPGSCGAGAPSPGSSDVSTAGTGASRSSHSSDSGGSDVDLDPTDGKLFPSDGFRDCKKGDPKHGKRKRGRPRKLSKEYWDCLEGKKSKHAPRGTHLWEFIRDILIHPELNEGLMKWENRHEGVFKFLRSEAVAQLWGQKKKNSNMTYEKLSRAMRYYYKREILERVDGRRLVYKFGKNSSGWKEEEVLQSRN
Assay: as above
Conditions: protein: recombinant; tags: N-terminal GST; dsDNA, one strand shown
How it was run: as §1

Sequence	binding signal
AGCCCA	1.04 fold enrichment (6-mer frequency, TF over GST control)
CCTAGT	1.04 fold enrichment (6-mer frequency, TF over GST control)
ACAAGT	1 fold enrichment (6-mer frequency, TF over GST control)
GCGGCA	1.01 fold enrichment (6-mer frequency, TF over GST control)
AGTTTA	1.11 fold enrichment (6-mer frequency, TF over GST control)
GTATCG	1.13 fold enrichment (6-mer frequency, TF over GST control)
ACCAAG	1.14 fold enrichment (6-mer frequency, TF over GST control)
TAGTCA	1.07 fold enrichment (6-mer frequency, TF over GST control)
GTCAAA	1 fold enrichment (6-mer frequency, TF over GST control)
GTAGCC	1.06 fold enrichment (6-mer frequency, TF over GST control)
CTAGTG	1.01 fold enrichment (6-mer frequency, TF over GST control)
GACTTG	1.08 fold enrichment (6-mer frequency, TF over GST control)
CCGTTA	1.01 fold enrichment (6-mer frequency, TF over GST control)
GAAAGC	1.06 fold enrichment (6-mer frequency, TF over GST control)
TCATAG	1.04 fold enrichment (6-mer frequency, TF over GST control)
CGGCAC	1.1 fold enrichment (6-mer frequency, TF over GST control)
GACCCC	1.04 fold enrichment (6-mer frequency, TF over GST control)
TGCGTC	1.03 fold enrichment (6-mer frequency, TF over GST control)

Target: CRX (Homo sapiens, UniProt O43186 1-299)
Assay: as above
Conditions: protein: recombinant; tags: N-terminal GST; dsDNA, one strand shown
How it was run: as §1

Chain of CRX (O43186 whole entry): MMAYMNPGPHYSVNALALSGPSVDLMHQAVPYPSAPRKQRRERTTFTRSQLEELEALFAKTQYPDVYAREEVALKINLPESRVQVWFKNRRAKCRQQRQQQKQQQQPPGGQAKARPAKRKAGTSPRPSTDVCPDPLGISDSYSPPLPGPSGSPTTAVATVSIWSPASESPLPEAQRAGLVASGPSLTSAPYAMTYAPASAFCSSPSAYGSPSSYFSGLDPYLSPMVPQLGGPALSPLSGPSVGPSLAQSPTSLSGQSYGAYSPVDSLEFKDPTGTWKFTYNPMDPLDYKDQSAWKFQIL

Sequence	binding signal
AGCCCA	1.05 fold enrichment (6-mer frequency, TF over GST control)
GATAAC	1.13 fold enrichment (6-mer frequency, TF over GST control)
AGTTTA	1.08 fold enrichment (6-mer frequency, TF over GST control)
GCGGCT	1.05 fold enrichment (6-mer frequency, TF over GST control)
AGGCCT	1.07 fold enrichment (6-mer frequency, TF over GST control)
AGGCTA	1.19 fold enrichment (6-mer frequency, TF over GST control)
TTGGGA	1.04 fold enrichment (6-mer frequency, TF over GST control)

Target: ETV1 (Homo sapiens, UniProt P50549 1-477)
Assay: as above
Conditions: protein: recombinant; tags: N-terminal GST; dsDNA, one strand shown
How it was run: as §1

Chain of ETV1 (P50549 whole entry): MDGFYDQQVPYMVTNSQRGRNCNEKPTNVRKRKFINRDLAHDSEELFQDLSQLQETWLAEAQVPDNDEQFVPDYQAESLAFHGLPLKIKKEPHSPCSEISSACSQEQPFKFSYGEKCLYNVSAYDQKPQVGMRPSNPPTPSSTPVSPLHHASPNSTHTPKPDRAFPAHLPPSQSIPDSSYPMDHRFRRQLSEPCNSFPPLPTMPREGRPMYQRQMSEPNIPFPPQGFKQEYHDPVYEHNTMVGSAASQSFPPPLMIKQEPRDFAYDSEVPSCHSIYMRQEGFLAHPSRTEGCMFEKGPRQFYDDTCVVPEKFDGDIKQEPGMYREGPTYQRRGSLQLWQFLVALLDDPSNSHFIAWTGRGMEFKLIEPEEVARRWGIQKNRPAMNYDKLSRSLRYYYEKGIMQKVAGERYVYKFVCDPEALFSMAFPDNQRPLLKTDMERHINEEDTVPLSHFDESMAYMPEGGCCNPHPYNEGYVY

Sequence	binding signal
CCTAGT	1.02 fold enrichment (6-mer frequency, TF over GST control)
AGTTTA	1.04 fold enrichment (6-mer frequency, TF over GST control)
GTCAAA	1 fold enrichment (6-mer frequency, TF over GST control)
GTAGCC	1 fold enrichment (6-mer frequency, TF over GST control)

Target: T6, ERF (Homo sapiens, UniProt P50548 1-548)
T6 sequence: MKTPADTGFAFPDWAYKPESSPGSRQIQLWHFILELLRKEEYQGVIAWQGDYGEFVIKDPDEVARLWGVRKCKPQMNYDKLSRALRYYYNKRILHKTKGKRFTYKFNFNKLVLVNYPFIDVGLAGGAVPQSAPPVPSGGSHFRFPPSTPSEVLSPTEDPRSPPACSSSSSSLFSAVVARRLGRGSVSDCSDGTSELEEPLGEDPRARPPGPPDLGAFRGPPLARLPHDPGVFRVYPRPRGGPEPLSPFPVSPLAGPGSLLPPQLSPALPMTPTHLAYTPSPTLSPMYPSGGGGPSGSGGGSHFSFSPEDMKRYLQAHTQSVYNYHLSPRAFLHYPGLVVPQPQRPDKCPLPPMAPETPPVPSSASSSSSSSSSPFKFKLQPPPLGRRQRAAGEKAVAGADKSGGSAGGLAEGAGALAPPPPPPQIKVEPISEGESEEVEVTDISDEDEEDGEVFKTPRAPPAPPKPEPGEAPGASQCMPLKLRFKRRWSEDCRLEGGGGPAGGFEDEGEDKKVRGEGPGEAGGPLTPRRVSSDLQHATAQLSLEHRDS
Assay: as above
Conditions: protein: recombinant; tags: N-terminal GST; dsDNA, one strand shown
How it was run: as §1

Sequence	binding signal
CCTAGT	1 fold enrichment (6-mer frequency, TF over GST control)
AGTTTA	1.01 fold enrichment (6-mer frequency, TF over GST control)
GCGGCT	1.08 fold enrichment (6-mer frequency, TF over GST control)
TCATAG	1 fold enrichment (6-mer frequency, TF over GST control)

Target: T7, ETV7 (Homo sapiens, UniProt Q9Y603 1-341)
T7 sequence: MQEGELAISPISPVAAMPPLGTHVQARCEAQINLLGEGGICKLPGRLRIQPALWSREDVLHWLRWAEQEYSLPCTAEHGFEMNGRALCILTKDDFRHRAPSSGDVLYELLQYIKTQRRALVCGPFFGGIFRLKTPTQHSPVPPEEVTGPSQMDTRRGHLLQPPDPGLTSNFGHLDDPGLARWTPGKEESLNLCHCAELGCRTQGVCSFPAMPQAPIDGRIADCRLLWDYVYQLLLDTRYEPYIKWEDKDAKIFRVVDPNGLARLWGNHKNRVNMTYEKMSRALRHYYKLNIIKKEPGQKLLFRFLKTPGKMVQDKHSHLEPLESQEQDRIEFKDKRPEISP
Assay: as above
Conditions: protein: recombinant; tags: N-terminal GST; dsDNA, one strand shown
How it was run: as §1

Sequence	binding signal
AGTTTA	1.02 fold enrichment (6-mer frequency, TF over GST control)
AGGCCT	1.01 fold enrichment (6-mer frequency, TF over GST control)
CGGCAC	1 fold enrichment (6-mer frequency, TF over GST control)
TGCGTC	1.04 fold enrichment (6-mer frequency, TF over GST control)

Target: ETV6 (Homo sapiens, UniProt P41212 1-452)
Assay: as above
Conditions: protein: recombinant; tags: N-terminal GST; dsDNA, one strand shown
How it was run: as §1

Chain of ETV6 (P41212 whole entry): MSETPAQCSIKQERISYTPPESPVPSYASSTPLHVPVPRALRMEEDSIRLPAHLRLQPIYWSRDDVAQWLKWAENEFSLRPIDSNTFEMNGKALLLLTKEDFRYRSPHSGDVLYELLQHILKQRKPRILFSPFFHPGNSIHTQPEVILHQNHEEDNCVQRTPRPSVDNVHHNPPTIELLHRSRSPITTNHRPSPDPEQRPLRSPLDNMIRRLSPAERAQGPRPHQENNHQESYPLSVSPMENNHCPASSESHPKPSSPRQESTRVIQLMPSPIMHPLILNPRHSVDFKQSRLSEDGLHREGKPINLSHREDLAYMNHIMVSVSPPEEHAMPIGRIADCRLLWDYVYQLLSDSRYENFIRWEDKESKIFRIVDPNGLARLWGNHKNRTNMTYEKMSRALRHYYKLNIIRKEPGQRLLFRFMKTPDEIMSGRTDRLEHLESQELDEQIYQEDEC

Sequence	binding signal
AGTTTA	1.12 fold enrichment (6-mer frequency, TF over GST control)
GCGGCT	1 fold enrichment (6-mer frequency, TF over GST control)
CGGCAC	1.02 fold enrichment (6-mer frequency, TF over GST control)
